Active and inactive are the calls of the source.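 The calls were made as follows: active = clear integrase inhibition at one or more tested doses, judged significant by the depositor; inactive = only baseline response.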

The assay concerns HIV-1 integrase. The experiment in a line: Gel-Based Assay for Inhibitors of HIV Integrase: Counterscreen for TDP1. Particulars: recombinant HIV-1 integrase, 32P DNA gel densitometry; series mostly up to 333 µM. On the procedure: HIV Integrase enables the HIV virus to integrate its genetic material into host cells's DNA. This particular assay was utilized as a counterscreen for inhibitors of human tyrosyl DNA phosphodiesterase I (Tdp1). See probe development summary bioassay AID 485312 for further details on the tdp1 inhibitors project.
HIV-1 integrase catalytic assay was carried out as previously described [Marchand et al. Methods in Enzymology 2001] by mixing 400 nM recombinant integrase with 20 nM [32P] radiolabeled DNA substrate in a buffer containing 50 mM MOPS, pH 7.2, 7.5 mM MgCl2, 14.3 mM 2-mercaptoethanol, and the drug of interest or 10% DMSO. Reactions were incubated at 37 degrees C for 1 h and quenched by the addition of an equal volume of gel loading dye (formamide with 0.25% bromophenol blue, 0.25% xylene cyanol and 5 mM EDTA). Reaction products were separated on a 16% polyacrylamide denaturing sequencing gel. Dried gels were exposed overnight and visualized using a Typhoon 8600 (GE Healthcare, Piscataway, NJ). Densitometry analyses were performed using the ImageQuant software from GE Healthcare.
On to `O=c1c2ccccc2nc2sc(Nc3ccc4c(c3)CCC4)nn12`, for which the outcome was inactive. As for `O=c1c2ccc(Br)cc2nc2sc(Nc3ccc4c(c3)CCC4)nn12`, the outcome was inactive.
